# Measured values taken from PubChem BioAssay AID588676 (Johns Hopkins Ion Channel Center, 2011).
# Out of some 310,000 compounds screened, about 3,900 (1.3%) were called active. The sample holds actives, similar compounds and a random draw of the others, so the mix is not that of the screen.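 The calls were made as follows: active = calcium-response B-score plate-corrected more than 3 library SD below zero, starting fluorescence within 5 deviations, no agonist response on first addition; inactive = the rest.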
# Target: Mas-related G-protein coupled receptor member X1 (Homo sapiens) (UniProt Q96LB2)
# Assay: blockade of BAM8-22-evoked MrgX1 calcium response – HEK293 cells, Fluo-4 calcium flux, primary screen (AID 588676);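 as to B-score: peak minus trough fluorescence over baseline after final BAM8-22 challenge near maximal dose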
# Conditions: Fluo-4, BAM8-22 antagonism, at 10 µM; hits give low values
# Mas-related G-protein coupled receptor member X1 (Homo sapiens), sequence (Q96LB2 whole entry, looked up): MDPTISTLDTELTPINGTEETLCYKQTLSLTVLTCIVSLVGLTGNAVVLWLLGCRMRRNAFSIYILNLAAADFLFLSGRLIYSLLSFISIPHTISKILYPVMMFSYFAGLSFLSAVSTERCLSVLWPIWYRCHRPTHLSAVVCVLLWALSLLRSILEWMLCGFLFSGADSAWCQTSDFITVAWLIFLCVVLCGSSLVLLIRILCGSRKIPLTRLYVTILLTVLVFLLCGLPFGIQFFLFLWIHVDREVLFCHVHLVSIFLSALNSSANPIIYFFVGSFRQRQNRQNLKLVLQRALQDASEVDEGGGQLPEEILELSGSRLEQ
row,Structure (SMILES),B-score
1,O=[N+]([O-])c1cccc(S(=O)(=O)NCc2ccccn2)c1,inactive
2,Cc1nn(-c2ccccc2)c(C)c1NC(=O)COc1ccc(Cl)cc1Cl,-5.44 (active)
3,CN(c1ccccc1)S(=O)(=O)c1ccc(Cl)c(C(=O)OCC(=O)N2CCOCC2)c1,inactive
4,COc1ccc(S(=O)(=O)n2nc(C)c(S(=O)(=O)N3CCOCC3)c2C)cc1,inactive
5,COc1ccc(S(=O)(=O)N2CCN(C(=O)NC3CCCCC3)CC2)cc1,-4.64 (active)
6,O=S(=O)(ON(c1ccccc1)S(=O)(=O)c1ccccc1)c1ccccc1,inactive
7,Cc1cccc(NC(=O)N(Cc2cc3cc(C)cc(C)c3[nH]c2=O)CC2COCCO2)c1 (configuration not stated),inactive
8,Cc1ccc(C)c(S(=O)(=O)N2CCCOC2CNC(=O)C(=O)NC2CCCCC2)c1 (configuration not stated),inactive
9,Cn1c(NC(=O)c2ccco2)c(-c2ccccc2Cl)c(=O)c2ccccc21,inactive
10,Nc1nc(NCC2CCCO2)nc(Nc2ccccc2F)c1[N+](=O)[O-] (configuration not stated),inactive
11,Cc1cc(C(=O)NC2CCCc3c2cnn3-c2cccc(C)c2C)c(C)o1 (configuration not stated),inactive
12,CCOc1cc(/C=C2/N=C(c3ccc(C(C)(C)C)cc3)OC2=O)cc(Cl)c1OS(C)(=O)=O,inactive
13,COc1ccc(C2=NN(C(C)=O)C(c3ccccc3)C2)cc1 (configuration not stated),inactive
14,C=CCNC(=O)c1csc(-c2ccccc2)n1,-6.07 (active)
15,COc1ccccc1NC(=O)CCC(=O)OC(C)C(=O)c1ccccc1 (configuration not stated),inactive
16,C=CC[n+]1c(-c2ccc(C)cc2)csc1NNC(=O)Nc1ccccc1,inactive
17,CN(C)c1ccc(-n2cccc2/C=C2/SC(=Nc3ccc(F)cc3)NC2=O)cc1,-5.31 (active)
18,CC(=O)c1c(C)[nH]c(C(=O)NCCCN2CCCC2)c1C,inactive
19,O=C(NCCc1c[nH]c2ccccc12)c1cccc(Br)c1,inactive
20,Cc1ccc(C(=O)N2CC(=O)Nc3ccc(F)cc3C2c2ccc(F)cc2)cc1 (configuration not stated),inactive
21,Cc1c(C(=O)NCC(c2ccco2)N2CCCC2)oc2ccc(Cl)cc12 (configuration not stated),inactive
22,C=CCSc1nsc(NC(=O)Nc2cccc(C(C)=O)c2)n1,inactive
23,Cn1nc(C(C)(C)C)c(NC(=O)c2sccc2Cl)c1C(C)(C)C,inactive
24,Cc1nn(-c2ccccc2)c(C)c1NC(=O)CCl,inactive
25,O=C(CNC(=O)C12CC3CC(CC(C3)C1)C2)OCC(=O)N1CCCCC1,inactive
26,O=C(/C=C/c1ccc(Cl)cc1Cl)NCc1ccco1,inactive

row,Structure (SMILES),B-score
1,COc1cc(N2CCCC2)c(OC)cc1/C=C(/C#N)c1cccc(Br)c1,-7.19 (active)
2,c1ccc(-c2cc3c(NCC4COc5ccccc5O4)ncnc3s2)cc1 (configuration not stated),inactive
3,CCOC(=O)c1ccc(NC(=O)c2nc[nH]c2C(=O)N[C@@H](CCCCNC(=O)OC(C)(C)C)C(=O)OC(C)(C)C)cc1,inactive
4,CCOc1ccc(CCNC(=O)C2CCN(c3ccc(N4CCOCC4)nn3)CC2)cc1OCC,inactive
5,COc1ccccc1Oc1nc(-c2cccnc2)nc2ccccc12,-5.1 (active)
6,CC(C)Oc1ccc(C(CC(=O)N2CCOCC2)C(C)C)cc1 (configuration not stated),inactive
7,Cc1ccc(C(=O)N/C(=C\c2ccco2)C(=O)NC2CCS(=O)(=O)C2)cc1 (configuration not stated),inactive
8,O=C(Cn1c(-c2cncs2)nc2ccccc21)NC1CCCC1,-5 (active)
9,Cc1ccc(S(=O)(=O)NNC(=O)/C=C/c2cccc(F)c2)cc1,inactive
10,Cc1ccccc1OCC(=O)Nc1nc(C)c(C(=O)N(C)C)s1,inactive
11,Cc1cc(Nc2cc(N3CCN(C)CC3)nc(Sc3ccc(NC(=O)C4CC4)cc3)n2)n[nH]1,-6.92 (active)
12,NC(N)=NCCCc1cn(CC(=O)N2CCNCC2)nn1,inactive
13,Cc1cnc(CN(C)C(=O)CC2C(=O)NCCN2Cc2cccc(F)c2F)[nH]1 (configuration not stated),inactive
14,Cc1cccc(C)c1NC1=NC(=S)N(c2ccc(N(C)C)cc2)C1(C)C,inactive
15,CCCCC(O)(CCCC)C(=O)NN(C(=O)CCl)c1ccccc1,inactive
16,Cc1ccc(SCc2cc(=O)[nH]c(N3CCCCC3)n2)cc1,inactive
17,O=C(CSCc1ccc(Cl)cc1)N1CCN(Cc2ccc3c(c2)OCO3)CC1,inactive
18,O=C(Nc1ccc(Cl)cc1)C1c2cccc[n+]2CC(=O)N1Cc1ccc2c(c1)OCO2 (configuration not stated),-6.48 (active)
19,N#CC1=C(N)Oc2c(ccc3cccnc23)C1c1ccncc1 (configuration not stated),inactive
20,CCCCC(=O)Nc1ccc2c(c1)C(=O)NC2=O,-4.77 (active)
21,CCCn1nc2cc(C(=O)NCc3ccccc3)ccc2c1OCC,inactive
22,NS(=O)(=O)c1ccc(CCNC(=S)Nc2ccc(S(N)(=O)=O)cc2)cc1,inactive
23,COc1cccc(CCNC(=O)COc2cccc3c2OC(C)(C)C3)c1,-5.36 (active)
24,COc1ccc(NC(=O)c2ccco2)cc1NC(=O)c1ccc(C#N)cc1F,inactive
25,O=C(Nc1ncccc1O)c1ccc(S(=O)(=O)N2CCCCCC2)cc1,inactive
26,CCOc1ccc(-n2cnc3c(=O)[nH]c(N)nc32)cc1,inactive
